Source: PubChem BioAssay (Tox21)
The source made the active and inactive calls. Calls follow the shape of the full dose curve.

Test: qHTS assay to identify small molecule agonists of the sonic hedgehog signaling (Shh) pathway (AID 1259368); also: nearly all actives have a fitted effect of over 15% in size
Settings: NIH/3T3 Gli1-Luc reporter, luciferase, 24 h; series mostly up to 92.4 µM; activity change: at the top concentration
Summary of the method: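 Quantitative high-throughput format using a Gli1-driven firefly luciferase reporter line derived from NIH/3T3 cells. After a 24 hr compound treatment at 37 C and 5% CO2, luminescence reported Gli1 response element activity.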
% is scaled to controls: 0 for no effect and ±100 for the full control effect.

Row | Compound | activity change | Potency
1 | Cc1nc2ccccn2c(=O)c1CCN1CCC(C(=O)c2ccc(F)cc2)CC1 | 0.798% [at 42.5 µM, active compounds read high] (inactive) | –
2 | CCCCC(=O)O[C@]1(C(=O)CO)[C@@H](C)C[C@H]2[C@@H]3CCC4=CC(=O)C=C[C@]4(C)[C@@]3(F)[C@@H](O)C[C@@]21C | 0.18% (inactive) | –
3 | COc1ccc(C(=O)c2cccc(O)c2)c(OC)c1 | -3.35% (inactive) | –
4 | O=C(CCCN1CCN(c2ccc(F)cc2)CC1)NC1c2ccccc2CSc2ccccc21 (configuration not stated) | -2.39% [at 42.5 µM, active compounds read high] (inactive) | –
5 | C=CCOC(=O)/C=C\C(=O)OCC=C | 1.86% (inactive) | –
6 | O=C(CS)OCCOC(=O)CS | 0.947% (inactive) | –
7 | C[C@@H]1C[C@H]2[C@@H]3CCC4=CC(=O)C=C[C@]4(C)[C@@]3(F)[C@@H](O)C[C@]2(C)[C@H]1C(=O)CO | 0.0481% [at 42.5 µM, active compounds read high] (inactive) | –
8 | Cc1oc(C)c(C(=O)Nc2ccccc2)c1C | -0.0537% (inactive) | –
9 | CCCCCCCCSCCO | 0.462% (inactive) | –
10 | COCc1c(C(C)C)nc(C(C)C)c(/C=C/[C@@H](O)C[C@@H](O)CC(=O)O)c1-c1ccc(F)cc1 | – | inactive
11 | C(=C\c1ccccc1)/CN1CCN(C(c2ccccc2)c2ccccc2)CC1 | -1.95% [at 42.5 µM, active compounds read high] (inactive) | –
12 | COCCOC(=O)C1=C(C)NC(C)=C(C(=O)OC/C=C/c2ccccc2)C1c1cccc([N+](=O)[O-])c1 (configuration not stated) | -2.49% [at 42.5 µM, active compounds read high] (inactive) | –
13 | O=C(CCCCCCC(=O)Nc1ccccc1)NO | 3.16% [at 42.5 µM, active compounds read high] (inactive) | –
14 | CCOC(=O)N1CCC(n2c(=O)[nH]c3cc(Cl)ccc32)CC1 | 0.234% [at 42.5 µM, active compounds read high] (inactive) | –
15 | Nc1ccc(C(=O)OCCCOC(=O)c2ccc(N)cc2)cc1 | 0.535% (inactive) | –
16 | C[C@]12CCC(=O)C=C1C=C[C@@H]1[C@@H]2CC[C@@]2(C)[C@H]1CC[C@@]21CCC(=O)O1 | 0.831% [at 42.5 µM, active compounds read high] (inactive) | –
17 | N#C/C(=C1/SC[C@@H](c2ccc(Cl)cc2Cl)S1)n1ccnc1 | 1.55% [at 42.5 µM, active compounds read high] (inactive) | –
